Outcome and AC50 data for 20 molecules are collected here from PubChem BioAssay (EPA / NIEHS).

Settings in all cases: mRNA level, 48 h; actives raise or lower the signal
Read-out in assay [1]: Nuclear factor NF-kappa-B p105 subunit (Homo sapiens) (UniProt P19838)
Nature of the assay: LTEA_HepaRG_NFKB1: Life Technologies and Expression Analysis (LTEA) Assay for Nuclear Factor Kappa B Subunit 1 (NFKB1) using HepaRG (AID 2283521).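 Also: differentiated human HepaRG liver cells in serum-free induction medium.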 In outline: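 NFKB1 transcript was measured by TaqMan qRT-PCR on Fluidigm arrays, normalised to three housekeeping genes and fitted in both directions against 0.5% DMSO. HepaRG cells were dosed in duplicate for 48 h in serum-free induction medium, eight half-log steps from 100 uM.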

Read-out in assay [2]: Protein phosphatase 2A (PPP2R4), PTPA (gene 5524)
Nature of the assay: LTEA_HepaRG_PPP2R4: Life Technologies and Expression Analysis (LTEA) Assay for Protein phosphatase 2A (PPP2R4) using HepaRG (AID 2283522). An outline of the steps:
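Readout is PPP2R4 transcript level by microfluidic qRT-PCR after 48 h chemical treatment of human HepaRG liver cells. Concentrations spanned 100 uM downward in half-log steps; gain or loss of signal was fitted relative to DMSO.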

Read-out in assay [3]: Phosphatase and tensin (PTEN), PTEN (gene 5728)
The experiment in a line: LTEA_HepaRG_PTEN: Life Technologies and Expression Analysis (LTEA) Assay for Phosphatase and tensin (PTEN) using HepaRG (AID 2283523). In outline: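 Read-out is PTEN transcript level by multiplexed TaqMan qRT-PCR after 48 h chemical treatment of human HepaRG cultures in serum-free induction medium. Concentrations spanned 100 uM downward in half-log steps, 0.5% DMSO throughout; activity fitted in both directions against vehicle.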

Read-out in assay [4]: solute carrier (SLC22A1), SLC22A1 (gene 6580)
The experiment in a line: LTEA_HepaRG_SLC22A1: Life Technologies and Expression Analysis (LTEA) Assay for solute carrier (SLC22A1) using HepaRG (AID 2283524).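 As to AC50: differentiated human HepaRG liver cells in serum-free induction medium.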 An outline of the steps: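 HepaRG (human liver line), 48 h dosing in serum-free induction medium; 8 conc., half-log down from 100 uM, 0.5% DMSO vehicle, duplicates. Endpoint: SLC22A1 mRNA, qRT-PCR, housekeeping-normalized; gain/loss fit vs DMSO.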

Read-out in assay [5]: Pyruvate Dehydrogenase Kinase 4 (PDK4), PDK4 (gene 5166)
The experiment in a line: LTEA_HepaRG_PDK4: Life Technologies and Expression Analysis (LTEA) Assay for Pyruvate Dehydrogenase Kinase 4 (PDK4) using HepaRG (AID 2283525). In outline: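 In this multiplexed human HepaRG expression assay, cells are treated 48 h with test chemicals across an eight-point range starting at 100 uM. PDK4 mRNA changes, normalized to ACTB/GAPDH/POLR2A, are fitted in both directions relative to vehicle.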

Read-out in assay [6]: NAD(P)H dehydrogenase [quinone] 1 (NQO1), NQO1 (gene 1728)
The experiment in a line: LTEA_HepaRG_NQO1: Life Technologies and Expression Analysis (LTEA) Assay for NAD(P)H dehydrogenase [quinone] 1 (NQO1) using HepaRG (AID 2283526). In outline:
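HepaRG, 48 h post-plating → serum-free induction medium → test chemical 48 h (duplicate, 100 uM top, half-log x8, 0.5% DMSO) → RNA isolation → qRT-PCR, ACTB/GAPDH/POLR2A normalization; bidirectional curve fit vs DMSO baseline.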

Read-out in assay [7]: Nuclear factor erythroid 2-related factor 2 (Homo sapiens) (UniProt Q16236)
Nature of the assay: LTEA_HepaRG_NFE2L2: Life Technologies and Expression Analysis (LTEA) Assay for Nuclear factor erythroid 2-related factor 2 (NFE2L2) Transcription Factor using HepaRG (AID 2283527). An outline of the steps: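 Transcript level of NFE2L2 is the read-out, measured by microfluidic TaqMan qRT-PCR and normalized to three housekeeping genes. Human HepaRG cultures received test chemical for 48 h at up to 100 uM in half-log steps. Gain or loss of signal is fitted relative to 0.5% DMSO.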

Read-out in assay [8]: succinate dehydrogenase complex iron sulfur subunit B (SDHB), SDHB (gene 6390)
The experiment in a line: LTEA_HepaRG_SDHB: Life Technologies and Expression Analysis (LTEA) Assay for succinate dehydrogenase complex iron sulfur subunit B (SDHB) using HepaRG (AID 2283528). In outline: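 SDHB transcript level read by TaqMan qRT-PCR, housekeeping-normalised (ACTB, GAPDH, POLR2A), after 48 h chemical treatment of plated HepaRG cells; eight concentrations top 100 uM, half-log steps, 0.5% DMSO, duplicates; fitted both directions against DMSO.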

Read-out in assay [9]: Signal transducer and activator of transcription 3 (Homo sapiens) (UniProt P40763)
Nature of the assay: LTEA_HepaRG_STAT3: Life Technologies and Expression Analysis (LTEA) Assay for Signal transducer and activator of transcription (STAT3) using HepaRG (AID 2283529). In outline:
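Read-out is STAT3 mRNA level by qRT-PCR, normalized to three housekeeping genes, in human HepaRG liver cells treated for 48 h. Concentrations ran from 100 uM downward in half-log steps; curves were fitted for gain or loss relative to 0.5% DMSO.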

Read-out in assay [10]: solute carrier (SLCO1B1), SLCO1B1 (gene 10599)
Nature of the assay: LTEA_HepaRG_SLCO1B1: Life Technologies and Expression Analysis (LTEA) Assay for solute carrier (SLCO1B1) using HepaRG (AID 2283530). An outline of the steps: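 SLCO1B1 transcript read by qRT-PCR (Fluidigm arrays), normalized to three housekeeping genes, after 48 h chemical exposure of HepaRG cells; bidirectional concentration-response fitting versus 0.5% DMSO baseline. Eight-point half-log series, maximum 100 uM.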

Active and inactive are the calls of the source. The calls were made as follows: active = hit-call score of the fitted dose curve at least 0.9, where 1 is the maximum; inactive = score below 0.9.

Chain of Signal transducer and activator of transcription 3 (Homo sapiens) (P40763 whole entry, looked up): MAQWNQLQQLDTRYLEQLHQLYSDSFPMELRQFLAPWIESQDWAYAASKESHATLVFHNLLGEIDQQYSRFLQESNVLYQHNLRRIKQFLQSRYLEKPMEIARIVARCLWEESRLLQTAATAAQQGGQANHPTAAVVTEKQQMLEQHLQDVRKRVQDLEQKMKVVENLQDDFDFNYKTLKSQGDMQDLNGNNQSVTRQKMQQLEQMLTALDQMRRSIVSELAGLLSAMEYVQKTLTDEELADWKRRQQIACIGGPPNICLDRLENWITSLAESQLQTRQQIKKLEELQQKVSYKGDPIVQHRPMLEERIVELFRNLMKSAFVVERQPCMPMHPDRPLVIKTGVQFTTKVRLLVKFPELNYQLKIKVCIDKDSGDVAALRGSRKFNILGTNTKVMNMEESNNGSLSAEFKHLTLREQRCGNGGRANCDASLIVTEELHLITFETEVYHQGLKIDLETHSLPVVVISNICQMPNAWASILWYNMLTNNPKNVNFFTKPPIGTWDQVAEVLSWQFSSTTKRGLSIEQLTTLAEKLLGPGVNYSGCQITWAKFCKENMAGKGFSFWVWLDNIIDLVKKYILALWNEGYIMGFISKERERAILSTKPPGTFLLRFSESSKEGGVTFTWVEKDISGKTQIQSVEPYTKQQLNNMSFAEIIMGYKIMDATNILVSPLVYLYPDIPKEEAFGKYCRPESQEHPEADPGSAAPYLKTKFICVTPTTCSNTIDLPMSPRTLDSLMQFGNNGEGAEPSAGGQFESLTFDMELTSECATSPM
Chain of Nuclear factor NF-kappa-B p105 subunit (Homo sapiens) (P19838 whole entry, looked up): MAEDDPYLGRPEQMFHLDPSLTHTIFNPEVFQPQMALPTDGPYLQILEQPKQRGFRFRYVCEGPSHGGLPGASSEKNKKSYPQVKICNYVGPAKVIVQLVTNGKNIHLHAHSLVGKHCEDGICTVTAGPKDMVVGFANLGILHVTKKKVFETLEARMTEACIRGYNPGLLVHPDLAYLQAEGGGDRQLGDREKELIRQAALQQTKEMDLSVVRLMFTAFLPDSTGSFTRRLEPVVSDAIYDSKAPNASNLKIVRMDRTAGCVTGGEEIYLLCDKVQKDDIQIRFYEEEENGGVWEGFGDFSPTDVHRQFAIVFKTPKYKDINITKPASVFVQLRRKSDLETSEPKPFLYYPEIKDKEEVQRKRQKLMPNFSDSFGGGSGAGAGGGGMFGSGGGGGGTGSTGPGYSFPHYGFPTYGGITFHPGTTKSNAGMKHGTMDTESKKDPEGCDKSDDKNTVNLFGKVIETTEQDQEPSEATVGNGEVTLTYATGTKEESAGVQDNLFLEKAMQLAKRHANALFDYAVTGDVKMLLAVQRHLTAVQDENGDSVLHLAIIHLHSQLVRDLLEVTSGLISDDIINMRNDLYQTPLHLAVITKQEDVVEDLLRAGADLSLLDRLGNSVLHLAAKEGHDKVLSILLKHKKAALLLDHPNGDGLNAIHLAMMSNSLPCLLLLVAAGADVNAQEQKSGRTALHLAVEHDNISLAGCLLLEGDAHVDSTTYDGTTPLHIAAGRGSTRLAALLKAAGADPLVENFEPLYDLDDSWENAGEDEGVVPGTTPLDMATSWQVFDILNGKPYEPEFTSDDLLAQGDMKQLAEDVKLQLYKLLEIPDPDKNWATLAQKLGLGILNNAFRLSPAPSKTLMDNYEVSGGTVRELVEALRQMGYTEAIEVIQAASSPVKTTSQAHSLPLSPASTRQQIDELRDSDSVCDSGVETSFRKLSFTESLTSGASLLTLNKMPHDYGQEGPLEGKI
Chain of Nuclear factor erythroid 2-related factor 2 (Homo sapiens) (Q16236 whole entry, looked up): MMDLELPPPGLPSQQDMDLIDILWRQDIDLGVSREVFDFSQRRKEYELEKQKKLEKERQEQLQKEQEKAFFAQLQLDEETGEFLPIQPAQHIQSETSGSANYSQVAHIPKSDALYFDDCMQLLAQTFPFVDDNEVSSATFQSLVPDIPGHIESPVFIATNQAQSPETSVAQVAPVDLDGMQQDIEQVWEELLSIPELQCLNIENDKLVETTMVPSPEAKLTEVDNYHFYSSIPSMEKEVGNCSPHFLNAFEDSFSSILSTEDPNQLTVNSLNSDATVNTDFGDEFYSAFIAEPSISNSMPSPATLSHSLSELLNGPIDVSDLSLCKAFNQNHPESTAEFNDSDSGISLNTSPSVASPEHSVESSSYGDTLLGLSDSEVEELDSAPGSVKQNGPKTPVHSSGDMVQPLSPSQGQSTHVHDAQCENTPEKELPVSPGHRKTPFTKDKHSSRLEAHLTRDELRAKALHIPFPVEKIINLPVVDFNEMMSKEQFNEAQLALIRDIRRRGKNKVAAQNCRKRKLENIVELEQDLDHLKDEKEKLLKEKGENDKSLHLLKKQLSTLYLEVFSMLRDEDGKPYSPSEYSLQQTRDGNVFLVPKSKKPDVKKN

Consider `O=Cc1ccco1`, for which the outcome in assay [1], in assay [2], in assay [3], in [4], in assay [5] and in assay [6] was inactive. In addition, the molecule was called inactive in [7], in [8], in [9] and in [10].
On to `CN(C)C(=O)Nc1ccc(Cl)cc1`, for which the molecule was classed as inactive in [1], in assay [2], in [3], in assay [4], in assay [5] and in assay [6]. Also, the outcome in assay [7], in assay [8], in assay [9] and in [10] was inactive.
Regarding `CCOC(=O)[C@]1(c2ccccc2)Oc2ccccc2[C@@H]1N`, the molecule was classed as inactive in assay [1], in assay [2], in [3], in assay [6], in assay [7] and in assay [8]. Also, the outcome in assay [9] was inactive. Moreover, the half-maximal activity concentration (AC50) in assay [4] is 84.2 µM (active); in [5], 71.2 µM (active); in assay [10], 90.6 µM (active).
In the case of `c1ccc(NNc2ccccc2)cc1`, the molecule was called inactive in assay [1], in assay [2], in assay [3], in assay [4], in assay [5] and in assay [6]. Besides, the molecule was classed as inactive in assay [7], in assay [8], in [9] and in assay [10].
With `Cc1ccc(N)cc1`, the result in [1], in assay [2], in assay [3], in [4], in assay [5] and in [6] was inactive. Moreover, the molecule was called inactive in [7], in assay [8], in [9] and in assay [10].
Turning to `Nc1ccc(Oc2ccc(N)cc2)cc1`, the molecule was called inactive in [1], in assay [2], in [3], in assay [4], in assay [5] and in [6]. For the same molecule, the outcome in [7], in [8], in assay [9] and in assay [10] was inactive.
In the case of `CCCCOC(=O)c1ccccc1C(=O)OCc1ccccc1`, the molecule was classed as inactive in [1], in assay [3], in [4], in assay [5], in assay [6] and in assay [7]. Also, the molecule was classed as inactive in [8], in assay [9] and in assay [10]. Further, in assay [2], the AC50 is 0.349 µM (active).
As to `CC(O)CCO` (stereo not given), the molecule was classed as inactive in assay [1], in assay [2], in [3], in assay [4], in assay [5] and in assay [6]. The molecule was classed as inactive in [7], in assay [8], in [9] and in [10].
Turning to `CCCCCCCCn1sccc1=O`, the call in assay [1], in assay [2], in assay [3], in assay [6], in assay [7] and in assay [8] was inactive. The molecule was called inactive in assay [9]. The AC50 is 78.4 µM (active) in assay [4], 34.4 µM (active) in assay [5] and 84.1 µM (active) in assay [10].
In the case of `Oc1ccc2ccc3cccc4ccc1c2c34`, the outcome in assay [1], in assay [2], in assay [3], in assay [4], in assay [5] and in assay [6] was inactive. For the same molecule, the molecule was called inactive in assay [7], in [8], in assay [9] and in assay [10].
`OCCCBr`: the result in assay [1], in assay [2], in assay [3], in assay [4], in assay [5] and in assay [6] was inactive. Moreover, the result in [7], in assay [8], in assay [9] and in [10] was inactive.
Take `Cc1cc(N=Nc2ccccc2C)ccc1N`: the molecule was called inactive in assay [1], in [6], in assay [8] and in assay [9]. In addition, the AC50 in assay [2] is 2.35 µM (active); in assay [3], 4.12 µM (active); in assay [4] it was 4.83 µM (active); in assay [5], 2.39 µM (active); in assay [7] it was 9.92 µM (active); in assay [10], 3.57 µM (active).
Regarding `CCN(CC)N=O`, the result in assay [1], in assay [2], in assay [3], in assay [4], in [5] and in assay [6] was inactive. The molecule was called inactive in assay [7], in assay [8], in assay [9] and in assay [10].
`CC(C)(OOC(C)(C)c1ccccc1)c1ccccc1`: the outcome in [1], in assay [2], in assay [3], in assay [4], in assay [5] and in [6] was inactive. For the same molecule, the result in [7], in assay [8], in assay [9] and in assay [10] was inactive.
As for `CCN(CC)CCO`, the result in assay [1], in assay [2], in [3], in [4], in [5] and in assay [6] was inactive. In addition, the result in [7], in assay [8], in assay [9] and in [10] was inactive.
On to `N#CC(Br)(Br)C(N)=O`, for which the call in assay [1], in assay [2], in assay [3], in [4], in [5] and in assay [6] was inactive. In addition, the call in assay [7], in assay [8], in assay [9] and in assay [10] was inactive.
`COP(=S)(OC)SCN1C(=O)c2ccccc2C1=O`: the molecule was classed as inactive in assay [1], in assay [2], in assay [3], in assay [4], in assay [5] and in [6]. The outcome in [7], in assay [8], in assay [9] and in assay [10] was inactive.
For `Clc1ccccc1Cl`, the result in assay [1], in assay [2], in assay [3], in [4], in [5] and in [6] was inactive. Further, the outcome in assay [7], in assay [8], in assay [9] and in assay [10] was inactive.
In the case of `Oc1ccccc1Cl`, the call in assay [1], in [2], in assay [3], in assay [4], in assay [5] and in [6] was inactive. Also, the molecule was called inactive in assay [7], in assay [8], in [9] and in [10].
Take `O=C(Nc1ccccc1)c1ccccc1I`: the call in [1], in assay [2], in assay [3], in [6], in [8] and in assay [9] was inactive. Moreover, in [10], the outcome was inactive. Moreover, the AC50 is 31.1 µM (active) in assay [4], 9.92 µM (active) in assay [5] and 77.6 µM (active) in assay [7].

Broadly, the AC50 is the concentration giving half of the maximal activity seen.
